Assay results taken from PubChem BioAssay (EPA / NIEHS).
Values joined by “and” are separate entries in the source; they are usually repeats but may differ in a detail not shown here. Equal values may be shown once. A structure can be active in one record and inactive in another. Active and inactive are the calls of the source. Rule for the calls: active = hit-call score of the fitted dose curve at least 0.9, where 1 is the maximum; inactive = score below 0.9.

Experiments:
[1] = ATG_NFI_CIS: Attagene CIS-FACTORIAL HepG2 Assay for human Nuclear Factor I (NFI) (AID 2282989); settings: HepG2 cis-regulatory reporter, NFI response element transcription; actives raise or lower the signal
Procedure, shortened: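 Cells: human liver HepG2, transiently transfected with promoter-regulated reporter transcription units. Exposure 24 h. Detection: fluorescent RT-PCR products separated by capillary electrophoresis, normalised to DMSO negative control.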

[2] = molecular target: Myc proto-oncogene protein (Homo sapiens) (UniProt P01106); assay: ATG_Myc_CIS: Attagene CIS-FACTORIAL HepG2 Assay for human Myelocytomatosis (Myc) Proto-Oncogene Transcription Factor (AID 2282990); settings: HepG2, Attagene cis-reporter transcription factor activity; actives raise or lower the signal
Sequence of Myc proto-oncogene protein (Homo sapiens) (P01106 whole entry, looked up): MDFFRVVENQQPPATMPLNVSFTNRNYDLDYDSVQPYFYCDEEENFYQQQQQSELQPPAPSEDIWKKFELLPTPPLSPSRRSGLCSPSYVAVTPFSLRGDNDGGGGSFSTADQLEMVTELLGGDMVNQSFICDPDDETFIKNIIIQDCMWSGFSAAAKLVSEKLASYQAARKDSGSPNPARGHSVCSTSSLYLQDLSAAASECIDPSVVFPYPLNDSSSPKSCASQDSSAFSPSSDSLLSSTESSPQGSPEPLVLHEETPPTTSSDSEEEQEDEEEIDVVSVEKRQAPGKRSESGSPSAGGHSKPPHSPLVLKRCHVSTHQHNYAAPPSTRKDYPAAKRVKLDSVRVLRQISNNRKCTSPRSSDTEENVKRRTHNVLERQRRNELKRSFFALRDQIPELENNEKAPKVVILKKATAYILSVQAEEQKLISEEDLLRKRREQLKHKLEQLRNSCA
Procedure, shortened: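 Cells of the HepG2 human liver line bear multiple cis-driven reporter transcription units. Reporter mRNA after 24 h exposure is reverse-transcribed, amplified, labelled and resolved by capillary electrophoresis, with gain- or loss-of-signal fitting relative to DMSO.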

[3] = ATG_NF_kB_CIS: Attagene CIS-FACTORIAL HepG2 Assay for human Nuclear Factor Kappa B (NF-kB) (AID 2282991); settings: HepG2 Attagene cis-factorial NF-kB reporter mRNA; actives raise or lower the signal
Procedure, shortened: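 HepG2 cells transfected with cis-promoter-driven reporter units, so endogenous transcription factor activity is measured. Reporter mRNA quantified 24 h after dosing by RT-PCR and capillary electrophoresis, with bidirectional fitting against DMSO.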

[4] = ATG_NRF2_ARE_CIS: Attagene CIS-FACTORIAL HepG2 Assay for human Nuclear Factor Erythroid 2 Related Factor 2 (NFR2) response to Antioxidant Response Elements (ARE) (AID 2282992); settings: HepG2 Attagene ARE/NRF2 reporter, transcription factor activity; actives raise or lower the signal;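 for AC50: reporter mRNA level measured by RT-PCR and capillary electrophoresis fluorescence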
Procedure, shortened: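 HepG2 cells transiently transfected with multiplexed cis-element reporter constructs, 24 h after chemical dosing; reporter mRNA quantified by RT-PCR, fluorescent primer extension, HpaI digestion and capillary electrophoresis. Bidirectional fit relative to DMSO.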

[5] = ATG_Oct_MLP_CIS: Attagene CIS-FACTORIAL HepG2 Assay for human Octamer-Binding Transcription Factor (Oct) (AID 2282993); settings: HepG2 Attagene cis-factorial Oct reporter, mRNA; actives raise or lower the signal
Procedure, shortened: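 HepG2, transient MRTU transfection, cis promoter elements; 24 h dosing; RT-PCR/CE fluorescence read-out of reporter mRNA; fit both directions vs DMSO.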

[6] = molecular target: Cellular tumor antigen p53 (Homo sapiens) (UniProt P04637); assay: ATG_p53_CIS: Attagene CIS-FACTORIAL HepG2 Assay for human p53 Transcription Factor (AID 2282994); settings: HepG2 p53 cis-element reporter, Attagene mRNA; actives raise or lower the signal
Sequence of Cellular tumor antigen p53 (Homo sapiens) (P04637 whole entry, looked up): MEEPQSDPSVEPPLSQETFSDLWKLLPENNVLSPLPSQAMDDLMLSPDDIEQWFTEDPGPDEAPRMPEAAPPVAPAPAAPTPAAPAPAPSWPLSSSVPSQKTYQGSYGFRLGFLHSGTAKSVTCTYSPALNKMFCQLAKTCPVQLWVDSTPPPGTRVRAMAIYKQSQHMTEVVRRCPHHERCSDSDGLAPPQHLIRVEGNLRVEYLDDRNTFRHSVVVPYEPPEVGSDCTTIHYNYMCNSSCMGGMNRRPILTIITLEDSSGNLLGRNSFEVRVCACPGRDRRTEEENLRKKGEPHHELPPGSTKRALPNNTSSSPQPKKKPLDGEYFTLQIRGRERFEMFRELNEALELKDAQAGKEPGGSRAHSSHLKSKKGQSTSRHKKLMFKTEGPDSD
Procedure, shortened: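 HepG2 cells transiently transfected with cis-regulated multiple reporter transcription units, dosed 24 h. Reporter mRNA measured by RT-PCR, 6-FAM primer extension, HpaI digestion and capillary electrophoresis; bidirectional fit relative to DMSO.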

[7] = BSK_3C_VCAM1: BioMAP Diversity Plus: 3C Assay for Vascular cell adhesion molecule 1 (VCAM1) Biomarker Activity (AID 2282999); settings: BioMAP 3C HUVEC, VCAM1 ELISA, cytokine-stimulated; actives raise or lower the signal
Procedure, shortened: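 Endothelial cells from human umbilical vein are treated with test chemical. At 24 h, VCAM-1 is measured by ELISA, and responses in either direction are fitted relative to DMSO.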

[8] = BSK_4H_Eotaxin3: BioMAP Diversity Plus: 4H Assay for Eotaxin 3 Biomarker Activity (AID 2283000); settings: primary human endothelial cells (HUVEC); actives raise or lower the signal
Procedure, shortened: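 HUVEC, 24 h post-dose, ELISA for Eotaxin-3/CCL26. Gain or loss of signal fitted bidirectionally vs DMSO baseline.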

[9] = BSK_3C_uPAR: BioMAP Diversity Plus: 3C Assay for Urokinase-type plasminogen activator receptor (uPAR) Biomarker Activity (AID 2282998); settings: BioMAP 3C HUVEC, uPAR biomarker ELISA; actives raise or lower the signal
Procedure, shortened: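 A multiplexed primary-cell system built on human umbilical vein endothelium was used, with chemical present for 24 h before reading. Cell-surface uPAR was detected by ELISA; signal change in either direction counted against DMSO.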

[10] = BSK_3C_TissueFactor: BioMAP Diversity Plus: 3C Assay for Tissue Factor Biomarker Activity (AID 2282997); settings: BioMAP 3C HUVEC, tissue factor biomarker readout; actives raise or lower the signal
Procedure, shortened: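 Primary human umbilical vein endothelial cells in the 3C system were exposed to test chemical for 24 h, then Tissue Factor measured by ELISA. Activity was fitted bidirectionally against DMSO as negative control and baseline.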

Measured: AC50

CO[C@@H]1[C@H](OC(=O)NC(=O)CCl)CC[C@]2(CO2)[C@H]1[C@@]1(C)O[C@@H]1CC=C(C)C
active: [4] 4.98 µM | [5] 40.5 µM | [7] 6.87 µM | [8] 4.41 µM
inactive: [1] | [2] | [3] | [6]

CCC[CH2][Sn]([Cl])([CH2]CCC)[CH2]CCC
inactive: [1] | [2] | [5]
active: [3] 601 nM | [4] 0.281 µM | [6] 0.771 µM | [8] 0.148 µM

Nc1ccc([N+](=O)[O-])cc1
not listed: [10]
inactive: all other assays above

OCCCBr
not listed: [10]
inactive: all other assays above

CCCSC(=O)N(CCC)CCC
not listed: [7]
inactive: all other assays above

Oc1ccc2ccc3cccc4ccc1c2c34
active: [10] 32.6 µM | [9] 22.3 µM | [7] 35.4 µM | [8] 28.6 µM
inactive: all other assays above

CCNS(=O)(=O)C(F)(F)C(F)(F)C(F)(F)C(F)(F)C(F)(F)C(F)(F)C(F)(F)C(F)(F)F
active: [1] 117 µM and 61.4 µM | [4] 25.7 µM and 41.5 µM and 13.3 µM | [5] 96.5 µM | [7] 14.8 µM | [8] 22.4 µM and 17 µM
inactive: [1] | [5] | [7] | [8]

COC(=O)c1ccccc1N
inactive: all assays above

CCN(CC)N=O
not listed: [7]
inactive: all other assays above

Nc1ccc(Cc2ccc(N)cc2)cc1
not listed: [9]
inactive: all other assays above

[O-][Cl+]O
not listed: [7]
inactive: all other assays above

Cc1cccc(N)c1N
active: [4] 21.6 µM | [5] 167 µM
inactive: [1] | [2] | [3] | [6] | [8]

Oc1ccccc1Cl
active: [4] 52 µM
not listed: [7]
inactive: all other assays above

C[C@]12C=CC3=C4CCC(=O)C=C4CC[C@H]3[C@@H]1CC[C@@H]2O
inactive: [1] | [2] | [3] | [4] | [5] | [10] | [8]
active: [1] 11.9 µM | [3] 19.8 µM and 70.6 µM and 40.3 µM | [4] 17.5 µM and 11.3 µM | [5] 71.1 µM and 13.9 µM and 9.62 µM | [7] 9.42 µM

CCN(CC)CCO
not listed: [9] | [10]
inactive: all other assays above

CN(C)c1ccc(C(=O)c2ccc(N(C)C)cc2)cc1
not listed: [7] | [9] | [10]
inactive: all other assays above

ClC1=C(Cl)C2(Cl)C3C(Cl)C=CC3C1(Cl)C2(Cl)Cl (stereo not drawn)
active: [1] 186 µM | [2] 100 µM | [3] 100000 nM | [5] 149 µM | [6] 100 µM | [10] 26.9 µM | [7] 30.8 µM | [8] 29.9 µM
inactive: [4]

ClCCOCCCl
not listed: [7] | [10]
inactive: all other assays above
